PubChem BioAssay AID624330 (Southern Research Specialized Biocontainment Screening …, 2012)
In all, about 340,000 compounds went through this assay and about 2,100 (0.62%) were called active.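 The calls were made as follows: active = first-screen hits whose inhibition reached a set limit at any dose in the follow-up dose series; inconclusive = inhibition above the set first-screen limit but never retested; inactive = the rest.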 These entries were drawn from the full list. Potency and affinity values are given separately.

These compounds were tested against Rac GTPase-activating protein 1 (Homo sapiens) (UniProt Q9H0H5) (assay: blockers of MgcRacGAP-driven Rac1 GTP hydrolysis – biochemical, ADP Hunter fluorescence, primary and confirmatory, confirmation (AID 624330;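 also: fluorescence reports GDP produced by GAP-driven GTP hydrolysis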)). Conditions: MgcRacGAP-stimulated Rac1 GTP hydrolysis, at 30 µM, hits give high values, GST-tagged Rac1 F28L mutant substrate.
Rac GTPase-activating protein 1 (Homo sapiens), sequence (Q9H0H5 whole entry, looked up): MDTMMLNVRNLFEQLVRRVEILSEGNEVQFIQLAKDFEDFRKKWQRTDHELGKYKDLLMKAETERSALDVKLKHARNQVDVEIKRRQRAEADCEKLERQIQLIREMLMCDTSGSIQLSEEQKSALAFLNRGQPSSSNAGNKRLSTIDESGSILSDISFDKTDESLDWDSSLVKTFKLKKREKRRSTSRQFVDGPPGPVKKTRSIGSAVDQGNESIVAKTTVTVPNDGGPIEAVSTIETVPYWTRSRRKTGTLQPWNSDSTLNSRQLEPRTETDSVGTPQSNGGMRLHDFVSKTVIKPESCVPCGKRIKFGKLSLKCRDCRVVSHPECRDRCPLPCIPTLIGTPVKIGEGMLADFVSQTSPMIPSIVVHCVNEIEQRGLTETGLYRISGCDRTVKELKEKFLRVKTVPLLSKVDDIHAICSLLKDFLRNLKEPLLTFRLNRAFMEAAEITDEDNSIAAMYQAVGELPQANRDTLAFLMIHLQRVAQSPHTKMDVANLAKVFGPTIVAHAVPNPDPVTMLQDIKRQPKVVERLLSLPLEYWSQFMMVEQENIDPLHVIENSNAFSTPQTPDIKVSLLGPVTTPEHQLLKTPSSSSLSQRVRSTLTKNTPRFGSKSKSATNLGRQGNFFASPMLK

inhibition, inactive:
Nc1nc2n(n1)C(=O)CC(c1ccccc1)N2 (stereo unspecified) -15.9%, CC(=O)Nc1ccc(S(=O)(=O)NC(C)C(=O)OCC(=O)Nc2ccc(F)cc2Cl)cc1 (stereo unspecified) 4.68%, COc1ccc(NC(=O)[C@H](C)NC(N)=O)cc1S(=O)(=O)Nc1cc(C)ccc1Br 9.93%, Nc1cc(Cl)ccc1N1CCCCC1 1.75%, Nc1cc(Cl)ccc1N1CCCCCC1 -8.8%, Nc1cc(Cl)ccc1N1CCOCC1 2.6%, O=S(=O)(c1ccc(N2CCOCC2)c(Cl)c1)N1CCOCC1 2.67%, CC1CCN(c2ccc(C(F)(F)F)cc2N)CC1 3.8%, CC(=O)Nc1cc(C(F)(F)F)ccc1N1CCOCC1 2.07%, O=C(CN(c1ccccc1)S(=O)(=O)c1ccc(Cl)cc1)Nc1cccnc1 -2.54%, C[C@@H](OC(=O)c1[nH]cnc1C(=O)NCc1ccc(CNC(=O)OC(C)(C)C)cc1)c1ccccc1 7.47%, COc1ccccc1NC(=O)CCC(=O)OCC(=O)c1ccc(C)c([N+](=O)[O-])c1 4.59%, Cc1ccc(NC(=O)Cc2nnc(SCC(=O)NC3=NCCS3)n2C)cc1 9.68%, CC(C)Sc1oc(-c2ccco2)nc1S(=O)(=O)c1ccc(F)cc1 9.8%, COc1cc2nc(NC(=O)c3ccc(Cl)cc3)sc(=O)c2cc1OC 12.1%, Cc1cccc(OC(C)C(=O)Nc2nc(-c3ccncc3)cs2)c1 (stereo unspecified) 5.11%, Cc1cccc(Cn2c(N(C)Cc3ccccc3)nc3c2c(=O)[nH]c(=O)n3C)c1 10.6%, C=CCn1c(Cc2ccc(OCC)cc2)nnc1SCC(N)=O 4.65%, Cc1c(Cl)cccc1NC(=S)N1CCN(Cc2ccccc2)CC1 6.91%, COc1cc(/C=N/NC(=O)CCC(=O)Nc2ccc(C)cc2)ccc1O 26.5%, O=C(CCC(=O)Nc1ccc(F)cc1)N/N=C/c1ccc(Br)cc1 3.6%, O=C(Cc1ccccc1)NN=Cc1ccccc1 -1.49%, COc1cc(/C=N/NC(=O)CCC(=O)Nc2ccc(Br)cc2)ccc1O 25.9%, Cc1nc(CC(=O)N/N=C/c2ccc(OCC(=O)O)cc2)cs1 -8.35%, Cc1ccc(NC(=O)CCC(=O)N/N=C/c2cccnc2)cc1 1.87%, O=C(CCC(=O)Nc1ccc(Br)cc1)N/N=C/c1ccc(F)cc1 3.09%, O=C(CCC(=O)Nc1ccc(Br)cc1)N/N=C/c1ccc(O)cc1 22.7%, Cc1ccc(Cl)cc1N1CCN(C(=O)C2CCN(S(=O)(=O)c3cnc[nH]3)CC2)CC1 -2.49%, COc1cc(C(=O)OC(C)C(=O)NC2CCCCC2C)c([N+](=O)[O-])cc1OC (stereo unspecified) -4.78%, Cc1cccc(C)c1NC(=O)N1CC=CCC1 8.07%, CCc1c(C)nc(N2CCN(c3ccccc3)CC2)[nH]c1=O -0.57%, Cc1cc(=O)[nH]c2c1c(-c1ccccc1)nn2C 4.24%, O=C1CN(C(=O)c2ccc(F)cc2)c2ccccc2N1 12.4%, CC(=O)Nc1cccc(NC(=O)c2csc(C)c2)c1 8.66%, O=C(O)c1ccc(N2CCCCC2)cc1O 10.7%, COC(=O)[C@@]1(C)[C@H]2C(=O)N(C)C(=O)[C@H]2[C@H]2CN(C)C(=NC3CCCCC3)N21 9.12%, N#Cc1cnn(-c2nc3sc4c(c3c(=O)[nH]2)CCCC4)c1N 11.7%, CN1C(=O)CCS(=O)(=O)C1c1ccc(Cl)c(Cl)c1 (stereo unspecified) 8.53%, COc1ccc(NC(=O)CSc2nc3c(c(=O)n(C)c(=O)n3C)n2C)c(OC)c1 4.73%, CCOc1ccc(/C=N/NC(=O)CC(=O)Nc2ccc(Cl)c(Cl)c2)cc1 4.45%, O=C(CC(=O)Nc1cccc(Cl)c1)N/N=C\c1ccccc1 1.72%, CC(C)(C)OC(=O)N1CCC(C(=O)N[C@@H](Cc2ccccc2)C(=O)O)CC1 4.57%, CCC(CC)C(=O)c1c[nH]c(C(=O)O)c1 6.73%, Cc1[nH]c2ccccc2c1-c1csc(NC(=O)CSCC(=O)O)n1 19.6%, Cc1[nH]c2ccccc2c1-c1csc(NC(=O)CN2CCOCC2)n1 25.6%, CCOc1ccc(NC(=O)c2ccc(F)c(S(=O)(=O)N3CCCC3)c2)cc1 10.8%, COc1ccc(Oc2c(Cl)cnn(-c3ccc(F)cc3)c2=O)cc1 4.49%, O=C(c1sc2cc(F)ccc2c1Cl)N1CCN(c2ccccc2)CC1 -1.95%, O=c1[nH]n(-c2ccccc2Cl)c(=O)c2ccccc12 4.42%, CC(=O)Nc1ccc2c(=O)n(-c3ccccc3)sc2c1 23.5%, COc1ccc(N2C(=O)C(F)(F)C2c2cccc(F)c2)cc1 (stereo unspecified) 5.49%, O=c1nc(-c2ccccc2Cl)c2cc(F)ccc2[nH]1 9.68%, CC(=O)Nc1ccc(-n2c(=O)c3ccccc3c3ccccc3c2=O)cc1 8.38%, N#Cc1ccc2c(=O)n(-c3ccccc3)sc2c1 22.6%, Cc1cccc(CSC2=NCCN2C(=O)c2ccc(S(=O)(=O)N(C)C)cc2)c1 4.49%, CCOC(=O)CNC(=O)Cn1cnc2c(nnn2-c2ccc(C)cc2)c1=O 1.26%, COCCOCC(O)CN1CCN(c2ccc(C)cc2)CC1 (stereo unspecified) 24.5%, C[C@@H]1CN([C@@H](C)CO)C(=O)CCCn2nncc2CO[C@H]1CN(C)C(=O)OCc1ccccc1 7.03%, CN1CCN(S(=O)(=O)c2cccc(C(=O)N(C)CC(=O)Nc3ccc(F)c(F)c3F)c2)CC1 9.79%, Cc1ccc2nc(SCC(=O)NCc3ccc(F)cc3)nc(=O)n2c1 6.12%, Cc1ccc(C(=O)Nc2ccc(N3CCOCC3)cc2)cc1S(=O)(=O)N1CCCCC1 3.29%
